Active and inactive are the calls of the source. How the source made its calls: active means hit-call score of the fitted dose curve at least 0.9, where 1 is the maximum; inactive means score below 0.9.

Read-out in the test: Monocyte Chemoattractant Protein-1 (MCP1), CCL2 (gene 6347)
The test is described as follows: BSK_SAg_MCP1: BioMAP Diversity Plus: SAg Assay for Monocyte Chemoattractant Protein-1 (MCP1) Biomarker Activity (AID 2283090). Conditions: primary human HUVEC with PBMC; actives raise or lower the signal. How it is done: BSK_SAg is a cell-based, multiplexed-readout assay that uses umbilical vein endothelium and peripheral blood mononuclear cells, a human vascular primary cell co-culture, with measurements taken at 24 hours after chemical dosing in a 96-well plate.BSK_SAg_MCP1 is an assay component measured in the BSK_SAg assay. It measures MCP-1 antibody related to regulation of gene expression using ELISA technology.Data from the assay component BSK_SAg_MCP1 was analyzed into 1 assay endpoint. This assay endpoint, BSK_SAg_MCP1, was analyzed with bidirectional fitting relative to DMSO as the negative control and baseline of activity. Using a type of binding reporter, gain or loss-of-signal activity can be used to understand changes in the signaling as they relate to the gene CCL2. Furthermore, this assay endpoint can be referred to as a primary readout, because this assay has produced multiple assay endpoints where this one serves a signaling function. To generalize the intended target to other relatable targets, this assay endpoint is annotated to the cytokine intended target family, where the subfamily is chemotactic factor.
The levels of cell surface (or secreted, indicated by the prefix "s") biomarker endpoints were measured by ELISA. Overt cytotoxicity to cells in confluent adherent cultures (all systems other than the BT system) was assessed by measuring total protein levels using sulforhodamine B (SRB) staining in parallel cultures at the time of biomarker measurements, indicated as SRB endpoints. For proliferation assays for adherent cell types, individual cell types are cultured at sub-confluence and relative cell numbers quantified by SRB staining at time points optimized for each system (48 h: 3C and CASM3C systems; 72 h: BT and HDF3CGF systems; 96 h: SAg system). SRB was performed by staining cells with 0.1% SRB after fixation with 10% TCA and reading wells at 560 nm.Viability and proliferation of PBMC (T cells) was quantified by Alamar Blue reduction for the SAg and BT systems. For PBMC viability (referred to as PBMC Cytotoxicity within the assay endpoint names), cells were plated (75,000/well in a 96-well plate) and then chemical samples added for 1 h before addition of activators, SEB and TSST-1 (20 ng/mL final concentration each). Cells were incubated for 90 h. Then, Alamar Blue (20 uL/well) (Invitrogen, Cat DAL1100) was added for 6 h, and the plates were read with a fluorescence microplate reader at 546/580 nm (excitation/emission). For PBMC proliferation, cells were plated and activated as above but incubated for only 16 h prior to addition of Alamar Blue. Plates were read after 6 h.
Regarding `COc1ccc(C(=O)/C(Br)=C\C(=O)O)cc1`, the AC50 is 20 µM (active).

In the case of `CCCCCCC=O`, the outcome was inactive. Turning to `Nc1cccc(N)n1`, the outcome was inactive. The same measure, in the same setting: the result for `CCN1CN(CC)CN(CC)C1` reads “inactive”; that for `C=CC(=O)OCCCCCCCC(C)C`, “inactive”. For `Oc1c(Cl)cc(Cl)c(Cl)c1Cl`, the AC50 is 31.2 µM (active). Turning to `CC/C=C\CCOC(=O)c1ccccc1O`, the AC50 was 28.5 µM (active). On to `c1ccc2c(c1)[nH]c1ccccc12`, for which the result was inactive. For the molecule `CCCCCCCCC(CO)CCCCCC` (stereo not given), the outcome was inactive. Still for that read-out and setting: the value for `CCCCC1C(=O)N(c2ccccc2)N(c2ccccc2)C1=O` was “inactive”; that for `Fc1ccc(Br)cc1` was “inactive”. For the molecule `CCOC(=O)/C=C\C(=O)OCC`, the result was inactive. For the molecule `CCCCCCOC(=O)CCCCC(=O)OCCCCCC`, the result was inactive. On the same count and under the same terms, the value for `c1ccc2sc(SSN3CCOCC3)nc2c1` was “inactive”; that for `CC(C)[N+](C)(CCOC(=O)C1c2ccccc2Oc2ccccc21)C(C)C` was “inactive”; that for `C[N+](C)(C)CCCNS(=O)(=O)C(F)(F)C(F)(F)C(F)(F)C(F)(F)C(F)(F)C(F)(F)C(F)(F)C(F)(F)F` was “inactive”. For the molecule `CCOC(=O)C1=NN(c2ccc(Cl)cc2Cl)C(C)(C(=O)OCC)C1` (stereo not given), the outcome was inactive.

For `C=CC(=O)NC(C)(C)C`, the outcome was inactive. Take `O=C1CCCCCCCCCCCN1`: the outcome was inactive. As to `C=C(C)C(=O)OCCCCCCCCCCCC`, the outcome was inactive.

Take `Oc1ccc(/C=C/c2cc(O)cc(O)c2)cc1`: the outcome was inactive. On the same count and under the same terms, the value for `O=C(Cl)c1c(Cl)c(Cl)c(C(=O)Cl)c(Cl)c1Cl` was “inactive”; that for `CC=C(C)C(C)=O` was “inactive”. For the molecule `CCCCCC1=CCCC1=O`, the result was inactive. For the molecule `CC(c1cc(C(C)(C)C)cc(C(C)(C)C)c1O)c1cc(C(C)(C)C)cc(C(C)(C)C)c1O`, the result was inactive. Regarding `O=C1CCCCCCCCCCC1`, the result was inactive. Consider `CCCCCCCCCCCC(=O)N(C)CC(=O)O`, for which the result was inactive. Turning to `CCCC(C)C(=O)OCC` (stereo not given), the outcome was inactive. As for `CCCCCCCO`, the result was inactive. Still for that read-out and setting: the value for `C=CCCCCCCCCC=O` was “inactive”; that for `CCC1(C)C(=O)N(Cl)C(=O)N1Cl` (stereo not given) was “inactive”; that for `CCc1cccc(C)c1N(C(=O)CS(=O)(=O)O)C(C)COC` (stereo not given) was “inactive”. For `C=CC(=O)OCC(C)OCC(C)OCC(C)OC(=O)C=C` (stereo not given), the AC50 was 10.5 µM (active).

For the molecule `COc1ccc(C(=O)c2ccccc2)c(O)c1`, the result was inactive. With `CC(Cl)COP(=O)(OCC(C)Cl)OCC(C)Cl` (stereo not given), the outcome was inactive.

As for `C=CC(=O)OCCCCCCOC(=O)C=C`, the AC50 was 11 µM (active). Regarding `Oc1ccccc1Cc1ccccc1O`, the result was inactive.

Turning to `Clc1cc(Cl)c(Cl)c(Cl)c1Cl`, the outcome was inactive.

Regarding `CC1=CC=C(C(C)C)CC1`, the result was inactive. For the molecule `Cc1ccc([N+](=O)[O-])cc1N`, the outcome was inactive.
